In PubChem BioAssay AID540358 (NMMLSC, 2011):
Several values for one entry are separate records, joined by “and”; a condition that tells them apart may be missing. Identical values can stand only once. Out of some 1,100 compounds screened, about 260 (24%) were called active. Not all results are given here. Values without a mark were called inactive.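 The calls were made as follows: active = surface receptor percent response at or below 58%, roughly 3 SD from nonfluorescent compounds; inactive = the rest.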

target: Beta-2 adrenergic receptor (Homo sapiens) (UniProt P07550); test: agonist-driven loss of surface beta2AR – cell-based, FAP fluorogen, flow cytometry, single point, cherry pick 1, confirmation (AID 540358); settings: Am2.2-beta2AR cells, at 10 µM, active compounds read low
Sequence (P07550 whole entry, looked up): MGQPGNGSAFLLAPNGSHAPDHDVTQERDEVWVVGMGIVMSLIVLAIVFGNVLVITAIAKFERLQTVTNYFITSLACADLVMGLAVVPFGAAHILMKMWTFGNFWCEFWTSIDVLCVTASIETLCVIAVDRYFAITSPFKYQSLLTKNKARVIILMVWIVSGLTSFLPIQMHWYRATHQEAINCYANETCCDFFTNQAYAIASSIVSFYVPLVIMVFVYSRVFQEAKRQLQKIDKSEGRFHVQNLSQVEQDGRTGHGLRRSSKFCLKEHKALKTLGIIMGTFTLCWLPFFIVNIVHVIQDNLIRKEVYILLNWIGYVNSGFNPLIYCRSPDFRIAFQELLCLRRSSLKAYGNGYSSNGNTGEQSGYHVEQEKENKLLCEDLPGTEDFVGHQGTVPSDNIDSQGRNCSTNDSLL

Q: With `O=C(NCCCn1ccnc1)C1CCCN(S(=O)(=O)c2cc(Cl)ccc2Cl)C1` (stereo unspecified) as the compound, how does the percent response (surface receptor) read?
A: The percent response (surface receptor) was 17.8% (active).

Q: For `O=C(Nc1ccc2c(c1)OCCO2)C(c1ccc(F)cc1)N1CCCCC1` (stereo unspecified), which percent response (surface receptor) is on record?
A: The percent response (surface receptor) was 112%.

Q: How did the percent response (surface receptor) turn out when `COc1ccc(-n2nc3c(N4CCC(C(=O)NCc5ccccc5)CC4)nnc(C)c3c2C)cc1` was run?
A: The percent response (surface receptor) was 152%.

Q: Which percent response (surface receptor) does the source give for `COc1cc(C#Cc2ccc3cc(CCCO)oc(=O)c3c2)cc(OC)c1` here?
A: Its percent response (surface receptor) is 68.2%.

Q: `CC(=O)Nc1ccc(Nc2c3ccccc3nc3ccccc23)cc1` was tested. Which percent response (surface receptor) did it give?
A: Its percent response (surface receptor) is 80.8%.

Q: How did the percent response (surface receptor) turn out when `Cc1cc(S(=O)(=O)N2CCOCC2)ccc1OCC(=O)Nc1cccc(C(F)(F)F)c1` was run?
A: The percent response (surface receptor) was 99%.

Q: How did the percent response (surface receptor) turn out when `CCCCCCCCCCOC(=O)Cn1c(COc2ccc(C)cc2)[n+](C)c2ccccc21` was run?
A: The percent response (surface receptor) was 108%.

Q: For `CSc1ccc(CCNC(=O)C2CCN(c3nnc(-n4cccc4)s3)CC2)cc1`, which percent response (surface receptor) is on record?
A: Its percent response (surface receptor) is 60.9%.

Q: Which percent response (surface receptor) does the source give for `N#Cc1cccc(NC(=O)COC(=O)c2ccccc2C(=O)c2ccc(Cl)c([N+](=O)[O-])c2)c1` here?
A: Its percent response (surface receptor) is 85.9%.

Q: Which percent response (surface receptor) does the source give for `O=C1C(=O)N(CC2COc3ccccc3O2)c2ccccc21` (stereo unspecified) here?
A: The percent response (surface receptor) was 95.3%.

Q: With `CCOc1ccccc1N1C(=O)CC(Sc2nccc(C)n2)C1=O` (stereo unspecified) as the compound, how does the percent response (surface receptor) read?
A: The percent response (surface receptor) was 106%.

Q: For `CCOC(=O)c1ccc(NC(=O)Cn2nnc(-c3ccc(C)cc3)n2)cc1`, which percent response (surface receptor) is on record?
A: The percent response (surface receptor) was 12.3% (active) and 4.86% (active).

Q: For `COc1ccc(OC)c(S(=O)(=O)N(C)CC(=O)N2CCN(c3ccccc3)CC2)c1`, which percent response (surface receptor) is on record?
A: Its percent response (surface receptor) is 88.9% and 123%.

Q: `COc1ccc2c(c1OC)C(=O)OC2Nc1nc(-c2ccccc2)cs1` (stereo unspecified) was tested. Which percent response (surface receptor) did it give?
A: The percent response (surface receptor) was 99.6%.

Q: Which percent response (surface receptor) does the source give for `CCCN(CCc1ccccc1)C1CCc2c(O)cccc2C1` (stereo unspecified) here?
A: Its percent response (surface receptor) is 111%.

Q: With `O=C(C1CCN(c2nnc(-n3cccc3)s2)CC1)N1CCc2ccccc2C1` as the compound, how does the percent response (surface receptor) read?
A: Its percent response (surface receptor) is 146%.

Q: How did the percent response (surface receptor) turn out when `OC(CNCc1ccc(Cl)c(Cl)c1)c1ccccc1` (stereo unspecified) was run?
A: The percent response (surface receptor) was 110%.

Q: How did the percent response (surface receptor) turn out when `COc1ccc(C(CCNCc2ccccc2F)c2ccc(F)cc2)cc1` (stereo unspecified) was run?
A: The percent response (surface receptor) was 109%.

Q: Which percent response (surface receptor) does the source give for `CCOc1ccccc1NC(=O)COc1ccc(S(=O)(=O)N2CCCC2)cc1` here?
A: Its percent response (surface receptor) is 128%.

Q: How did the percent response (surface receptor) turn out when `COc1ccc(OC)c(NC(=O)c2sc3nc(C)cc(C)c3c2N)c1` was run?
A: Its percent response (surface receptor) is 34.7% (active).

Q: Which percent response (surface receptor) does the source give for `CC(=O)c1ccc(NC(=O)c2ccc3c(Cl)c4c(nc3c2)CCCC4)cc1` here?
A: Its percent response (surface receptor) is 66.5%.

Q: With `C=CCNC(=S)N/N=C/c1ccc(C)s1` as the compound, how does the percent response (surface receptor) read?
A: The percent response (surface receptor) was 110%.

Q: How did the percent response (surface receptor) turn out when `Cc1ccc(Sc2cc(N3CCOCC3)nc(-c3ccccc3)n2)cc1` was run?
A: Its percent response (surface receptor) is 22.9% (active).

Q: How did the percent response (surface receptor) turn out when `Cc1ccc(OCC(=O)Nc2ccc(-c3nc4ncccc4o3)cc2)cc1` was run?
A: The percent response (surface receptor) was 38.8% (active) and 23.3% (active).

Q: How did the percent response (surface receptor) turn out when `CC(=O)c1cccc(NC(=O)COc2ccc(S(=O)(=O)N3CCOCC3)cc2)c1` was run?
A: Its percent response (surface receptor) is 120%.

Q: With `CSc1ccc(CNC(=O)c2ccc(NC(=O)C3=CSCCO3)cc2)cc1` as the compound, how does the percent response (surface receptor) read?
A: Its percent response (surface receptor) is 17.5% (active).

Q: `O=S(=O)(Nc1ccc2[nH]ncc2c1)c1ccccc1Cl` was tested. Which percent response (surface receptor) did it give?
A: The percent response (surface receptor) was 89.6%.

Q: Which percent response (surface receptor) does the source give for `CCOc1ccc(NC(=O)COc2ccc(S(=O)(=O)N3CCCC3)cc2)cc1` here?
A: Its percent response (surface receptor) is 104%.

Q: Which percent response (surface receptor) does the source give for `Oc1ccc(N=Cc2sc3ccccc3c2Cl)cc1` here?
A: Its percent response (surface receptor) is 101%.

Q: `CCN1CCC2(CC1)N=C(c1ccc(F)cc1)C(=S)N2C(=O)c1ccc(C)cc1` was tested. Which percent response (surface receptor) did it give?
A: Its percent response (surface receptor) is 92.8%.

Q: With `COc1ccc(S(=O)(=O)N2CCCC(C(=O)Nc3ccc(NC(=O)c4ccccn4)cc3)C2)cc1` (stereo unspecified) as the compound, how does the percent response (surface receptor) read?
A: The percent response (surface receptor) was 44.1% (active).

Q: `CC(=O)Nc1ccc(CN2CCC(Oc3ccc(C(=O)N4CCCC4)cc3)CC2)cc1` was tested. Which percent response (surface receptor) did it give?
A: Its percent response (surface receptor) is 104%.

Q: With `Cc1ccc(Cl)cc1NC(=O)CN1CCN(S(=O)(=O)N2CCOCC2)CC1` as the compound, how does the percent response (surface receptor) read?
A: Its percent response (surface receptor) is 93.5%.

Q: `COc1ccc(-c2ccnc(SCC(=O)N3CCOCC3)n2)cc1` was tested. Which percent response (surface receptor) did it give?
A: Its percent response (surface receptor) is 104%.

Q: For `CC(CCc1ccccc1)NCC(O)c1cccc([N+](=O)[O-])c1` (stereo unspecified), which percent response (surface receptor) is on record?
A: Its percent response (surface receptor) is 119%.

Q: How did the percent response (surface receptor) turn out when `CCCOc1ccc(C(=O)C(CCC(CNCC)C(=O)c2ccc(OCCC)cc2)CNCC)cc1` (stereo unspecified) was run?
A: The percent response (surface receptor) was 61%.
